# According to the supplement of paper PMC8728848:
# About 410 targets per protein were measured; listed, in parts, are those with the strongest signals and a random draw of the rest.
# B1: Erv46-EDTA (Saccharomyces cerevisiae), P39727 (protein)
# chain: MKFLVNVALVFMVVYISYIYAAAPEHHHHHHDYDIPTTENLYFQGAMDSVVTRPQLVVDRDRHAKLELNMDVTFPSMPCDLVNLDIMDDSGEMQLDILDAGFTMSRLNSEGRPVGDATELHVGGNGDGTAPVNNDPNYCGPCYGAKDQSQNENLAQEEKVCCQDCDAVRSAYLEAGWAFFDGKNIEQCEREGYVSKINEHLNEGCRIKGSAQINRIQGNLHFAPGKPYQNAYGHFHDTSLYDKTSNLNFNHIINHLSFGKPIQSHSKLLGNDKRHGGAVVATSPLDGRQVFPDRNTHFHQFSYFAKIVPTRYEYLDNVVIETAQFSATFHSRPLAGGRDKDHPNTLHVRGGIPGMFVFFEMSPLKVINKEQ
# Key:
# Test in all cases: glycan array binding signal (z-score within array); higher = stronger binding
# Conditions in all cases: glycan notation: IUPAC condensed, linker removed
# [1] = target: GlcNAc(b1-3)Gal(b1-4)GlcNAc(b1-2)[GlcNAc(b1-3)Gal(b1-4)GlcNAc(b1-6)]Man(a1-6)[GlcNAc(b1-3)Gal(b1-4)GlcNAc(b1-2)Man(a1-3)]Man(b1-4)GlcNAc(b1-4)GlcNAc
# How it was run: (§1)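 Glycan array data came from 3228 arrays in the Consortium for Functional Glycomics database, and only arrays with an available protein sequence were kept. Glycan names were put into IUPAC-condensed notation, and columns mapping to the same glycan were averaged. The binding signal is a within-array Z-score, averaged across arrays of one protein sequence run at different concentrations or buffers and across linkers. A negative Z-score can be read as non-binding.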
# [2] = target: GlcNAc(b1-3)Gal(b1-4)GlcNAc(b1-3)Gal(b1-4)GlcNAc(b1-2)Man(a1-3)[GlcNAc(b1-3)Gal(b1-4)GlcNAc(b1-3)Gal(b1-4)GlcNAc(b1-2)Man(a1-6)]Man(b1-4)GlcNAc(b1-4)GlcNAc
# How it was run: as §1
# [3] = target: GlcNAc(b1-3)Gal(b1-4)GlcNAc(b1-3)Gal(b1-4)GlcNAc(b1-3)Gal(b1-4)GlcNAc(b1-3)Gal(b1-4)GlcNAc(b1-2)[GlcNAc(b1-3)Gal(b1-4)GlcNAc(b1-3)Gal(b1-4)GlcNAc(b1-3)Gal(b1-4)GlcNAc(b1-3)Gal(b1-4)GlcNAc(b1-6)]Man(a1-6)[GlcNAc(b1-3)Gal(b1-4)GlcNAc(b1-3)Gal(b1-4)GlcNAc(b1-3)Gal(b1-4)GlcNAc(b1-3)Gal(b1-4)GlcNAc(b1-2)Man(a1-3)]Man(b1-4)GlcNAc(b1-4)[Fuc(a1-6)]GlcNAc
# How it was run: as §1
# [4] = target: GlcNAc(b1-6)GalNAc
# How it was run: as §1
# [5] = target: Neu5Ac(a2-3)Gal(b1-3)GlcNAc(b1-2)Man(a1-3)[Neu5Ac(a2-3)Gal(b1-3)GlcNAc(b1-2)Man(a1-6)]Man(b1-4)GlcNAc(b1-4)GlcNAc
# How it was run: as §1
# [6] = target: Neu5Ac(a2-3)Gal(b1-3)[Fuc(a1-4)]GlcNAc(b1-3)Gal(b1-3)[Fuc(a1-4)]GlcNAc
# How it was run: as §1
# [7] = target: Neu5Ac(a2-3)Gal(b1-4)GlcNAc(b1-2)Man(a1-3)[Neu5Ac(a2-3)Gal(b1-4)GlcNAc(b1-2)Man(a1-6)]Man(b1-4)GlcNAc(b1-4)[Fuc(a1-6)]GlcNAc
# How it was run: as §1
# [8] = target: Neu5Ac(a2-3)Gal(b1-4)GlcNAc(b1-2)[Neu5Ac(a2-3)Gal(b1-4)GlcNAc(b1-6)]Man(a1-6)[Neu5Ac(a2-3)Gal(b1-4)GlcNAc(b1-2)Man(a1-3)][GlcNAc(b1-4)]Man(b1-4)GlcNAc(b1-4)GlcNAc
# How it was run: as §1
# [9] = target: Neu5Ac(a2-3)Gal(b1-4)[Fuc(a1-3)]GlcNAc(b1-3)Gal
# How it was run: as §1
# [10] = target: Neu5Ac(a2-3)Gal(b1-4)[Fuc(a1-3)]GlcNAc6S
# How it was run: as §1
# [11] = target: Neu5Ac(a2-3)[GalNAc(b1-4)]Gal(b1-4)GlcNAc
# How it was run: as §1
# [12] = target: Neu5Ac(a2-6)Gal
# How it was run: as §1
# [13] = target: Neu5Ac(a2-6)Gal(b1-4)GlcNAc(b1-2)Man(a1-3)[Neu5Ac(a2-3)Gal(b1-4)GlcNAc(b1-2)Man(a1-6)]Man(b1-4)GlcNAc(b1-4)GlcNAc
# How it was run: as §1
# [14] = target: Neu5Ac(a2-6)Gal(b1-4)GlcNAc(b1-2)Man(a1-6)[Gal(b1-4)GlcNAc(b1-2)Man(a1-3)]Man(b1-4)GlcNAc(b1-4)GlcNAc
# How it was run: as §1
# [15] = target: Neu5Ac(a2-6)Gal(b1-4)GlcNAc(b1-3)Gal(b1-4)GlcNAc(b1-3)Gal(b1-4)GlcNAc(b1-2)Man(a1-3)[Neu5Ac(a2-6)Gal(b1-4)GlcNAc(b1-3)Gal(b1-4)GlcNAc(b1-3)Gal(b1-4)GlcNAc(b1-2)Man(a1-6)]GalNAc
# How it was run: as §1
# [16] = target: Neu5Ac(a2-6)Gal(b1-4)GlcNAc(b1-6)GalNAc
# How it was run: as §1
# [17] = target: Neu5Ac(a2-8)Neu5Ac(a2-3)Gal(b1-3)GalNAc(b1-4)[Neu5Ac(a2-3)]Gal(b1-4)Glc
# How it was run: as §1
# [18] = target: Neu5Ac(a2-8)Neu5Ac(a2-3)Gal(b1-4)GlcNAc
# How it was run: as §1
# [19] = target: Neu5Ac(a2-8)Neu5Ac(a2-3)[Gal(b1-3)GalNAc(b1-4)]Gal(b1-4)Glc
# How it was run: as §1
# [20] = target: Neu5Gc(a2-3)Gal(b1-4)[Fuc(a1-3)]GlcNAc
# How it was run: as §1
# [21] = target: Neu5Gc(a2-8)Neu5Gc(a2-3)Gal(b1-4)GlcNAc(b1-3)Gal(b1-4)GlcNAc
# How it was run: as §1
binder,measurement,setting,value
B1,glycan array binding signal (z-score),[1],2.9
same,glycan array binding signal (z-score),[2],3.36
same,glycan array binding signal (z-score),[3],0.589
same,glycan array binding signal (z-score),[4],-0.565
same,glycan array binding signal (z-score),[5],1.06
same,glycan array binding signal (z-score),[6],-0.483
same,glycan array binding signal (z-score),[7],0.11
same,glycan array binding signal (z-score),[8],-0.335
same,glycan array binding signal (z-score),[9],-0.531
same,glycan array binding signal (z-score),[10],-0.585
same,glycan array binding signal (z-score),[11],0.122
same,glycan array binding signal (z-score),[12],-0.121
same,glycan array binding signal (z-score),[13],-0.318
same,glycan array binding signal (z-score),[14],-0.053
same,glycan array binding signal (z-score),[15],3.54
same,glycan array binding signal (z-score),[16],-0.855
same,glycan array binding signal (z-score),[17],-0.029
same,glycan array binding signal (z-score),[18],-0.501
same,glycan array binding signal (z-score),[19],-0.605
same,glycan array binding signal (z-score),[20],0.625
same,glycan array binding signal (z-score),[21],-0.449
